Assay [1] can be described thus: NCI Yeast Anticancer Drug Screen. Data for the rad50 strain (AID 155).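 Also: 0% = growth of vehicle-only cultures of the same strain.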 As to conditions: S. cerevisiae rad50 strain growth inhibition; at 50.0 µM; active compounds read high. The essentials:
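Relative growth inhibition (compound vs vehicle) was measured in yeast with a defined repair-gene alteration.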

Assay [2] can be described thus: NCI Yeast Anticancer Drug Screen. Data for the mec2-1 strain (AID 157). Particulars: S. cerevisiae mec2-1 strain, at 50.0 µM, active compounds read high. The essentials: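 Each compound was tested on mec2-1 yeast, a strain altered in DNA damage repair or cell cycle control. Growth inhibition is reported relative to vehicle.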
Assay [3] is described as follows: NCI Yeast Anticancer Drug Screen. Data for the sgs1 mgt1 strain (AID 161).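 Also: 0% = growth of cultures given vehicle only.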 Particulars: S. cerevisiae sgs1 mgt1 strain, at 50.0 µM, active compounds read high. In a few lines:
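Inhibition of yeast growth, normalised to vehicle-treated controls, is reported for a strain bearing genetic alterations in DNA damage repair.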

Assay [4] is described as follows: NCI Yeast Anticancer Drug Screen. Data for the cln2 rad14 strain (AID 165).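 Also: 0% = growth equal to vehicle treated cultures.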 Particulars: S. cerevisiae cln2 rad14 strain, at 50.0 µM, active compounds read high. The essentials: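 Test compounds were added to cln2 rad14 yeast cultures; inhibition of growth was then determined by comparison with vehicle treatment.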
Assay [5] is described as follows: NCI Yeast Anticancer Drug Screen. Data for the bub3 strain (AID 167). Particulars: S. cerevisiae bub3 mutant strain, at 50.0 µM, active compounds read high. In a few lines: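 Screening used yeast with an engineered genetic alteration affecting cell cycle control. Compound-exposed cultures were compared with vehicle cultures, and reduced growth was taken as inhibition.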

Assay [6] in a line: NCI Yeast Anticancer Drug Screen. Data for the mlh1 rad18 strain (AID 175). Particulars: S. cerevisiae mlh1 rad18 strain growth inhibition; at 50.0 µM; active compounds read high. In a few lines: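 Inhibition values reflect reduced growth of mutant yeast versus vehicle-treated controls following compound exposure; the mutations affect DNA damage repair.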

About 79,000 compounds went through this panel and 15% of them were active in at least one assay; those are over-represented in the sample as a whole. A number with no mark means an inactive call. Activity calls are given as the source filed them. Rule as the data show it: active = growth inhibition above about 70%; inactive = the rest.

`NC(N)=NC(=S)Nc1ccc(Cl)cc1`: the growth inhibition in assay [1] was 21.6%; in assay [2] it was 1.6%; in assay [3], 7.55%; in assay [4], -4%; in assay [5], -15.7%; in assay [6], 31.1%.

As for `CCN(CC)CCN(C(=Nc1ccccc1)N1CCOCC1)c1ccccc1`, the growth inhibition in assay [1] was -19.8%; in assay [2], -40.5%; in assay [3] it was 3.6%; in assay [4], -3.8%; in assay [5], 4.8%; in assay [6], -11.9%.

Regarding `Cn1c(=O)c2c(ncn2CCCCn2ccnc2[N+](=O)[O-])n(C)c1=O`, the growth inhibition is -30.1% in assay [1]; -3.95% in assay [2]; -14.9% in assay [3]; 7.3% in assay [4]; -1.25% in assay [5]; -5.35% in assay [6].

Turning to `Clc1ccc(-c2nnc(-c3ccc4ccccc4c3)o2)cc1Cl`, the growth inhibition in assay [1] was 3.25%; in assay [2], -28.9%; in assay [3], 7.15%; in assay [4], 11.8%; in assay [5] it was -14.9%; in assay [6], -6.2%.

With `CC(CO)CCC(O)C(C)(O)C1CCC2(O)C3=CC(=O)C4CC(O)C(O)CC4(C)C3CCC12C` (stereo unspecified), the growth inhibition is 4.05% in assay [1]; -23.5% in assay [2]; 10.2% in assay [3]; 7.75% in assay [4]; 17.8% in assay [5]; -68.2% in assay [6].

For `Cc1cccc2c1NC(O)c1cccn1C2=O` (stereo unspecified), the growth inhibition in assay [1] was 6.45%; in assay [2], 2.75%; in assay [3], 5.55%; in assay [4], -22.4%; in assay [5] it was -18.6%; in assay [6], -2.4%.

In the case of `NCCn1[nH]c(=O)c2ncccc2c1=O`, the growth inhibition in assay [1] is -59%; in assay [2] it was -27.6%; in assay [3] it was -4.45%; in assay [4] it was -49.1%; in assay [5], -6.6%; in assay [6], -14.9%.

For the compound `COCCNC(c1ccccc1)C(O)c1ccccc1` (stereo unspecified), the growth inhibition in assay [1] is 6.4%; in assay [2], -15.6%; in assay [3] it was -5.15%; in assay [4] it was -33%; in assay [5] it was 7.5%; in assay [6], -7.85%.

For the compound `CCOC(=O)CC1(C)SCCN1C(N)=O` (stereo unspecified), the growth inhibition in assay [1] was 2.25%; in assay [2] it was 4.35%; in assay [3] it was -5.85%; in assay [4] it was -26.3%; in assay [5], 4%; in assay [6] it was -10.2%.

`COc1cc(NS(=O)(=O)c2ccc(C)cc2)c2nccnc2c1`: the growth inhibition was 14.1% in assay [1]; 15.7% in assay [2]; 18.6% in assay [3]; -3.35% in assay [4]; 11.9% in assay [5]; 29.6% in assay [6].

Consider `COC(=O)C1(C)CCCC2(C)C1CCC13OC1C1(C(C)C)OC1CC23` (stereo unspecified), for which the growth inhibition in assay [1] is 5.1%; in assay [2], -20.6%; in assay [3], 11.1%; in assay [4], -26.4%; in assay [5], -3%; in assay [6], 8.2%.

Take `c1ccc2c(c1)CCCN2c1ncnc2ccccc12`: the growth inhibition in assay [1] was -10.2%; in assay [2], -8.45%; in assay [3] it was -2.8%; in assay [4], -62.6%; in assay [5], 15.6%; in assay [6], -7.4%.

As for `Cc1cc(Cl)ccc1OCCCC(=O)NC(Cc1c[nH]c2ccccc12)C(=O)O` (stereo unspecified), the growth inhibition in assay [1] was 3.35%; in assay [2], 2.9%; in assay [3] it was 17.7%; in assay [4] it was 22.4%; in assay [5], -2.4%; in assay [6], 9.35%.

Consider `C=CCn1c(=S)sc2ccccc21`, for which the growth inhibition in assay [1] is 14.8%; in assay [2], 13.3%; in assay [3], 12.8%; in assay [4], 17.7%; in assay [5] it was -7.65%; in assay [6], -1.95%.

With `CCCCC(=O)c1cc2ccccc2c2ccccc12`, the growth inhibition in assay [1] was -3.7%; in assay [2], -20.4%; in assay [3] it was 0.2%; in assay [4], -11.1%; in assay [5], 10.5%; in assay [6], 6.3%.

As to `OCc1c(CO)c(-c2ccc(Cl)c(Cl)c2)n2c1CCC2`, the growth inhibition in assay [1] was 13.4%; in assay [2], 2.4%; in assay [3], 8.1%; in assay [4] it was 14.9%; in assay [5], -0.2%; in assay [6] it was 51%.

`CCOC(=O)c1cc2nc3ccccn3c(=O)c2cc1N`: the growth inhibition in assay [1] was -1.15%; in assay [2] it was -17.5%; in assay [3] it was 0.85%; in assay [4], -36.3%; in assay [5] it was -9.3%; in assay [6] it was -8.45%.

For `Cc1cc(C)c(C#[N+][O-])c(C)c1C#[N+][O-]`, the growth inhibition in assay [1] is 5.9%; in assay [2], 8.1%; in assay [3] it was -5.8%; in assay [4], 13.7%; in assay [5], -1.1%; in assay [6], 15.4%.

With `C=CCCCCCCCCCCC`, the growth inhibition is -11.3% in assay [1]; -11.2% in assay [2]; -14.1% in assay [3]; 11.7% in assay [4]; 1.95% in assay [5]; -4.9% in assay [6].

Take `CCOC(CN=Cc1ccc2c(c1)Sc1ccccc1O2)OCC`: the growth inhibition was 73.1% (active) in assay [1]; 46.1% in assay [2]; 88.2% (active) in assay [3]; 55.2% in assay [4]; 64.8% in assay [5]; 89.5% (active) in assay [6].

Turning to `CCOC(=O)/C(=C\c1ccccc1)C(=O)O`, the growth inhibition in assay [1] is -6.75%; in assay [2], -29.9%; in assay [3], -6.25%; in assay [4], 26%; in assay [5], -21.9%; in assay [6], -1.8%.

These data come from PubChem BioAssay (NCI).
